In PubChem BioAssay (EPA / NIEHS) one finds outcome and AC50 data, which are given here for three compounds.

Conditions in all cases: mRNA level, 48 h; actives raise or lower the signal
Read-out in experiment [1]: adenosine kinase (ADK) gene, ADK (gene 132)
Nature of the experiment: LTEA_HepaRG_ADK: Life Technologies and Expression Analysis (LTEA) Assay for adenosine kinase (ADK) gene using HepaRG (AID 2283471). A digest of the protocol:
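Read-out is ADK transcript level measured by qRT-PCR and normalised to three housekeeping genes. Cells are human HepaRG, dosed for 48 h at up to 100 uM in 0.5% DMSO. Gain or loss of signal is fitted against DMSO controls.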

Read-out in experiment [2]: Alpha-fetoprotein (AFP) gene, AFP (gene 174)
Nature of the experiment: LTEA_HepaRG_AFP: Life Technologies and Expression Analysis (LTEA) Assay for Alpha-fetoprotein (AFP) gene using HepaRG (AID 2283472). The method in brief:
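AFP transcript measured by TaqMan qRT-PCR with three housekeeping genes for normalization, after 48 h chemical treatment of HepaRG cells (top 100 uM, half-log steps, 0.5% DMSO). Gain or loss fitted against vehicle.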

Read-out in the next experiment: BCL2L11 (gene 10018)
Nature of the experiment: LTEA_HepaRG_BCL2L11: Life Technologies and Expression Analysis (LTEA) Assay for Bcl-2 (BCL2L11) gene using HepaRG (AID 2283473). A digest of the protocol: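 Differentiated human HepaRG cells were exposed 48 h in serum-free induction medium to eight half-log concentrations up to 100 uM in 0.5% DMSO, in duplicate. BCL2L11 mRNA was quantified by TaqMan qRT-PCR, normalized to ACTB, GAPDH and POLR2A; induction or repression fitted versus DMSO.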

Read-out in experiment [3]: Apolipoprotein A-V (APOA5) gene, APOA5 (gene 116519)
Nature of the experiment: LTEA_HepaRG_APOA5: Life Technologies and Expression Analysis (LTEA) Assay for Apolipoprotein A-V (APOA5) gene using HepaRG (AID 2283474). A digest of the protocol: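 Differentiated HepaRG cells in serum-free induction medium, exposed 48 h in duplicate to eight half-log concentrations topping at 100 uM (0.5% DMSO). APOA5 mRNA by Fluidigm TaqMan qRT-PCR, normalized to ACTB, GAPDH and POLR2A; bidirectional fit versus DMSO.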

Read-out in experiment [4]: Apoptosis regulator Bcl-2 (Homo sapiens) (UniProt P10415)
Nature of the experiment: LTEA_HepaRG_BCL2: Life Technologies and Expression Analysis (LTEA) Assay for Bcl-2 gene using HepaRG (AID 2283475). The method in brief: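 qRT-PCR of BCL2 transcript, normalized to three housekeeping genes (ACTB, GAPDH, POLR2A), after 48 h chemical exposure of HepaRG cells; concentrations top 100 uM with half-log dilutions, 0.5% DMSO vehicle, duplicates; changes up or down fitted relative to vehicle.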

Read-out in experiment [5]: Bcl-2 (BID) gene, BID (gene 637)
Nature of the experiment: LTEA_HepaRG_BID: Life Technologies and Expression Analysis (LTEA) Assay for Bcl-2 (BID) gene using HepaRG (AID 2283476). The method in brief:
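Duplicate 48 h treatments of HepaRG cells in serum-free induction medium spanned 100 uM downward in half-log steps, 0.5% DMSO. Transcript change quantified by qRT-PCR against three housekeeping genes, fitted up or down versus DMSO.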

Read-out in the next experiment: Caspase-3 (Homo sapiens) (UniProt P42574)
Nature of the experiment: LTEA_HepaRG_CASP3: Life Technologies and Expression Analysis (LTEA) Assay for cysteine-aspartic acid protease (CASP3) using HepaRG (AID 2283477). The method in brief:
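Differentiated HepaRG cells, plated 48 h, were treated in duplicate in serum-free induction medium for 48 h with eight half-log concentrations up to 100 uM in 0.5% DMSO. CASP3 mRNA measured by qRT-PCR, normalized to ACTB, GAPDH, POLR2A.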

Read-out in experiment [6]: Cytochrome P450 (CYP24A1), CYP24A1 (gene 1591)
Nature of the experiment: LTEA_HepaRG_CYP24A1: Life Technologies and Expression Analysis (LTEA) Assay for Cytochrome P450 (CYP24A1) using HepaRG (AID 2283478). A digest of the protocol: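 HepaRG cells plated 48 h, then exposed in duplicate in serum-free induction medium for 48 h to 8-point half-log series from 100 uM in 0.5% DMSO. CYP24A1 mRNA by Fluidigm qRT-PCR, normalized to ACTB, GAPDH, POLR2A; bidirectional fit versus DMSO.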

Read-out in experiment [7]: Cytochrome P450 (CYP1A2), CYP1A2 (gene 1544)
Nature of the experiment: LTEA_HepaRG_CYP1A2: Life Technologies and Expression Analysis (LTEA) Assay for Cytochrome P450 (CYP1A2) using HepaRG (AID 2283479). The method in brief: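 Differentiated human HepaRG cells in serum-free induction medium exposed 48 hours in duplicate to 8 half-log concentrations from 100 uM, 0.5% DMSO. CYP1A2 mRNA quantified by qRT-PCR, normalized to ACTB, GAPDH and POLR2A; bidirectional fitting versus DMSO.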

Read-out in experiment [8]: cysteine-aspartic acid protease (CASP8), CASP8 (gene 841)
Nature of the experiment: LTEA_HepaRG_CASP8: Life Technologies and Expression Analysis (LTEA) Assay for cysteine-aspartic acid protease (CASP8) using HepaRG (AID 2283480). A digest of the protocol: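 qRT-PCR readout of CASP8 mRNA, normalized to three housekeeping genes, after 48 h chemical exposure of HepaRG cells; 8-point half-log series, top 100 uM, 0.5% DMSO vehicle. Bidirectional curve fitting against DMSO baseline.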

Read-out in experiment [9]: Cytochrome P450 (CYP2B6), CYP2B6 (gene 1555)
Nature of the experiment: LTEA_HepaRG_CYP2B6: Life Technologies and Expression Analysis (LTEA) Assay for Cytochrome P450 (CYP2B6) using HepaRG (AID 2283481). A digest of the protocol:
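Differentiated human HepaRG cells in serum-free induction medium, dosed in duplicate for 48 h over 8 half-log concentrations topping at 100 uM (0.5% DMSO). CYP2B6 mRNA measured by TaqMan qRT-PCR, normalized to ACTB, GAPDH, POLR2A; bidirectional fit versus DMSO.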

Read-out in experiment [10]: Cytochrome P450 2C19 (Homo sapiens) (UniProt P33261)
Nature of the experiment: LTEA_HepaRG_CYP2C19: Life Technologies and Expression Analysis (LTEA) Assay for CYP2C19 using HepaRG (AID 2283482). A digest of the protocol:
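Differentiated HepaRG cells in serum-free induction medium exposed 48 h in duplicate, 8 concentrations from 100 uM by half-log steps in 0.5% DMSO. CYP2C19 mRNA measured by TaqMan qRT-PCR, normalized to ACTB, GAPDH, POLR2A. Bidirectional fit versus DMSO.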

Read-out in a further experiment: CYP2C8 (gene 1558)
Nature of the experiment: LTEA_HepaRG_CYP2C8: Life Technologies and Expression Analysis (LTEA) Assay for CYP2C8 using HepaRG (AID 2283483). The method in brief: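 HepaRG (human liver line), 48 h chemical exposure, 8-pt half-log series from 100 uM, 0.5% DMSO vehicle. Readout: CYP2C8 transcript by qRT-PCR, housekeeping-normalized. Bidirectional fit vs DMSO baseline.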

Read-out in another experiment: CYP2C9 (gene 1559)
Nature of the experiment: LTEA_HepaRG_CYP2C9: Life Technologies and Expression Analysis (LTEA) Assay for CYP2C9 using HepaRG (AID 2283484). A digest of the protocol: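 HepaRG, 48 h dosing, 8-pt half-log series, top 100 uM, 0.5% DMSO vehicle. Read-out: CYP2C9 transcript by TaqMan qRT-PCR, housekeeping-normalized (ACTB/GAPDH/POLR2A). Gain or loss fitted vs DMSO baseline.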

Read-out in the next experiment: CYP2E1 (gene 1571)
Nature of the experiment: LTEA_HepaRG_CYP2E1: Life Technologies and Expression Analysis (LTEA) Assay for CYP2E1 using HepaRG (AID 2283485). A digest of the protocol: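 CYP2E1 transcript measured by Fluidigm qRT-PCR against three housekeeping genes in human HepaRG cells treated 48 h (top 100 uM, half-log steps, 0.5% DMSO vehicle). Gain or loss fitted relative to DMSO baseline.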

Read-out in the next experiment: CYP4A11 (gene 1579)
Nature of the experiment: LTEA_HepaRG_CYP4A11: Life Technologies and Expression Analysis (LTEA) Assay for CYP4A11 using HepaRG (AID 2283486). The method in brief:
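Differentiated HepaRG cells, 48 h after plating, exposed in duplicate for 48 h to 8 half-log concentrations up to 100 uM in 0.5% DMSO in serum-free induction medium. CYP4A11 mRNA measured by TaqMan qRT-PCR, normalized to ACTB, GAPDH and POLR2A.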

Read-out in experiment [11]: Cytochrome P450 3A4 (Homo sapiens) (UniProt P08684)
Nature of the experiment: LTEA_HepaRG_CYP3A4: Life Technologies and Expression Analysis (LTEA) Assay for CYP3A4 using HepaRG (AID 2283487). A digest of the protocol:
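HepaRG, 48 h exposure, 8-pt CRC from 100 uM (half-log), 0.5% DMSO, duplicates; serum-free induction medium. Readout: CYP3A4 mRNA, qRT-PCR, ACTB/GAPDH/POLR2A normalization. Bidirectional fit vs DMSO.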

Read-out in experiment [12]: DNA damage-inducible transcript 3 (DDIT3), DDIT3 (gene 1649)
Nature of the experiment: LTEA_HepaRG_DDIT3: Life Technologies and Expression Analysis (LTEA) Assay for DNA damage-inducible transcript 3 (DDIT3) using HepaRG (AID 2283488). The method in brief: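 DDIT3 transcript was quantified by qRT-PCR with ACTB/GAPDH/POLR2A normalization after 48 h chemical treatment of differentiated HepaRG cells in 0.5% DMSO. Dosing was eight-point, half-log, top 100 uM, duplicate wells. Curves fitted bidirectionally versus DMSO.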

Read-out in experiment [13]: Pro-epidermal growth factor (Homo sapiens) (UniProt P01133)
Nature of the experiment: LTEA_HepaRG_EGF: Life Technologies and Expression Analysis (LTEA) Assay for Epidermal growth factor (EGF) using HepaRG (AID 2283489). The method in brief: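 HepaRG cells (~100,000/well, 48 h pre-culture) exposed in duplicate for 48 h in serum-free induction medium to 8 half-log concentrations up to 100 uM in 0.5% DMSO. EGF mRNA by qRT-PCR, normalized to ACTB/GAPDH/POLR2A; bidirectional fit versus DMSO.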

Read-out in experiment [14]: Early growth response protein 1 (EGR1) transcription factor, EGR1 (gene 1958)
Nature of the experiment: LTEA_HepaRG_EGR1: Life Technologies and Expression Analysis (LTEA) Assay for Early growth response protein 1 (EGR1) transcription factor using HepaRG (AID 2283490). The method in brief: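 HepaRG, 48 h exposure, 8-pt half-log series from 100 uM, 0.5% DMSO vehicle; EGR1 transcript by TaqMan qRT-PCR (Fluidigm array), housekeeping-normalized; bidirectional fit relative to DMSO baseline.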

The source made the active and inactive calls. How the source made its calls: active means hit-call score of the fitted dose curve at least 0.9, where 1 is the maximum; inactive means score below 0.9.

Apoptosis regulator Bcl-2 (Homo sapiens), sequence (P10415 whole entry, looked up): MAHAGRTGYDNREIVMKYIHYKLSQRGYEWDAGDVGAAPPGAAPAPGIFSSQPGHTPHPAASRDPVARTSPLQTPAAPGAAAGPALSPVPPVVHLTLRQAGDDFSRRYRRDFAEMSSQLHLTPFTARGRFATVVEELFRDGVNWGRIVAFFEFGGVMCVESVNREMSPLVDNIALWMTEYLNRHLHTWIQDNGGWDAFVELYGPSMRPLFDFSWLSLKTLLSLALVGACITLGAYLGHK
Cytochrome P450 3A4 (Homo sapiens), sequence (P08684 whole entry, looked up): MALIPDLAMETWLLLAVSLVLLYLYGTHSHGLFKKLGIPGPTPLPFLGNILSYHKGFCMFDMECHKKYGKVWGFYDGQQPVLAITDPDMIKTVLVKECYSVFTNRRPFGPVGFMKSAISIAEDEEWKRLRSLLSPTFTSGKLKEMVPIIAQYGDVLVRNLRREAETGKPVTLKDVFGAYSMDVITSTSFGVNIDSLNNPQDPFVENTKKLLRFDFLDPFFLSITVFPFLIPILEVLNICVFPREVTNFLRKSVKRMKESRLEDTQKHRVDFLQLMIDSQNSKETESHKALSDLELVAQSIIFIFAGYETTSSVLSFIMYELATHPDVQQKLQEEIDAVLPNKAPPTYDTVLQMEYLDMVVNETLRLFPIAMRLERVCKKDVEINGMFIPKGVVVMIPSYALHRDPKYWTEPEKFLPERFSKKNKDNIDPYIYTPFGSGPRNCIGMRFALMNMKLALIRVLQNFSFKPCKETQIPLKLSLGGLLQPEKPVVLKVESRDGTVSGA
Cytochrome P450 2C19 (Homo sapiens), sequence (P33261 whole entry, looked up): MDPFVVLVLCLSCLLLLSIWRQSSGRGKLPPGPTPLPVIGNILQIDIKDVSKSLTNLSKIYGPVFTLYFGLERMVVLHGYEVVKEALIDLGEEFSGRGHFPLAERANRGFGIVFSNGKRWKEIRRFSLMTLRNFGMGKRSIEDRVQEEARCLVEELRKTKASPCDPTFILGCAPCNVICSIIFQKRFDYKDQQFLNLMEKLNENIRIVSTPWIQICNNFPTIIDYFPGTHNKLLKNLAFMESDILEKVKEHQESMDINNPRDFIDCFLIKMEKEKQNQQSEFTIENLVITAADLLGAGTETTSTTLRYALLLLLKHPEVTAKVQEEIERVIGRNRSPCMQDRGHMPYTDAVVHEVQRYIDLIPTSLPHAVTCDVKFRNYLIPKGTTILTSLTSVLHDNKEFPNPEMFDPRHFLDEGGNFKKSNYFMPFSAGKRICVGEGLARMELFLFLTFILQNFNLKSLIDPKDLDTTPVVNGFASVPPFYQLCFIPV
Caspase-3 (Homo sapiens), sequence (P42574 whole entry, looked up): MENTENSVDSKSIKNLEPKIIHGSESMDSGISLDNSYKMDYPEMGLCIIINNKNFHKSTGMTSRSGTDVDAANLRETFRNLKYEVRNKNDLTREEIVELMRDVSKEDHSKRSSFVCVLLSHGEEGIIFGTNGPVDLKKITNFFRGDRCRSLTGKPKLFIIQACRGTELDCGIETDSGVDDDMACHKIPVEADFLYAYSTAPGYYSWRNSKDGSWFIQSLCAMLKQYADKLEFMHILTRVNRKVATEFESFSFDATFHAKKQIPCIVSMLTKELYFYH

For the compound `Nc1cccc2c(N)cccc12`, the compound was called inactive (in experiment [1]; in [2]; in the experiment with BCL2L11 (gene 10018); in [3]; in [4]; in [5]). Also, the compound was classed as inactive (in the experiment with Caspase-3 (Homo sapiens); in experiment [6]; in experiment [8]; in experiment [10]; with CYP2C8 (gene 1558); with CYP2C9 (gene 1559)). Moreover, the compound was classed as inactive in [11], in experiment [12], in experiment [13] and in experiment [14]. The AC50 in [7] was 20.1 µM (active); in experiment [9], 2.68 µM (active); in the experiment with CYP2E1 (gene 1571) it was 50 µM (active); with CYP4A11 (gene 1579), 50 µM (active).
As for `COc1ccc([N+](=O)[O-])cc1N`, the compound was called inactive (in [1]; in experiment [2]; with BCL2L11 (gene 10018); in experiment [3]; in [4]; in experiment [5]). The call (with Caspase-3 (Homo sapiens); in [6]; in experiment [8]; in experiment [10]; with CYP2C8 (gene 1558); with CYP2C9 (gene 1559)) was inactive. Further, the call (with CYP2E1 (gene 1571); with CYP4A11 (gene 1579); in experiment [11]; in [12]; in [13]; in experiment [14]) was inactive. The concentration at half-maximal activity (AC50) in [7] was 50 µM (active); in [9] it was 20.7 µM (active).
Take `Cc1cc(C)c(O)c(C)c1`: the outcome (in experiment [1]; in experiment [2]; with BCL2L11 (gene 10018); in experiment [3]; in experiment [4]; in [5]) was inactive. Also, the call (with Caspase-3 (Homo sapiens); in experiment [6]; in experiment [7]; in experiment [8]; with CYP4A11 (gene 1579); in [12]) was inactive. Further, the compound was called inactive in experiment [13] and in [14]. The half-maximal activity concentration (AC50) in experiment [9] is 3.65 µM (active); in experiment [10], 9.18 µM (active); in the experiment with CYP2C8 (gene 1558), 5.03 µM (active); with CYP2C9 (gene 1559), 6.31 µM (active); with CYP2E1 (gene 1571) it was 13.4 µM (active); in [11], 13.7 µM (active).
